Molecules are shown by their SMILES. Entries with a potency or affinity are not part of this list. Active and inactive are the calls of the source.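 The calls were made as follows: active = polarization signal falls with dose and the fitted half-maximal concentration is at or below ten times the sample's top valid dose; inconclusive = flat curve at 30 to 70% inhibition, or poor fit; inactive = signal rises, flat within 30%, or potency beyond limit.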

For the experiment, the target named is Golgi-associated PDZ and coiled-coil motif-containing protein (Homo sapiens) (UniProt Q9HD26). Briefly: potency against CAL PDZ-peptide interaction – biochemical, fluorescence polarization, Cerulean-tagged CAL PDZ, cherry-picks, dose response (AID 504773). The conditions noted are these: CAL PDZ-peptide binding, 1 h; series mostly up to 50 µM.
As to `O=C(Nc1cccc(F)c1)c1ccco1`, the call was inactive.
As to `Cc1ccc(-c2nnn(CC(=O)N(CCN3CCOCC3)C(C(=O)NC(C)(C)C)c3ccc(C)o3)n2)cc1` (configuration not stated), the compound was called inactive.
For `Cc1cccc(C(=O)Nc2nnc(COc3ccccc3)s2)c1`, the call was inactive.
Under `COn1c(SCc2ccccc2)nc2ccccc2c1=O` stands “inactive”; under `COC(=O)c1ccccc1NC(=O)n1cc(C)cn1`, “inactive”.
The entry for `CS(=O)(=O)c1ccc(Cl)c(NC(=O)COC(=O)c2c(Cl)cccc2Cl)c1` is “inactive”; for `O=P(O)(COc1ccccc1)COc1ccccc1` it is “inactive”.
`Nc1nc2ccccc2cc1S(=O)(=O)c1ccccc1`: the outcome was inactive.
Under `CCOc1ccccc1N(CC(=O)Nc1cccc2ccccc12)S(C)(=O)=O` stands “inactive”.
For the compound `CC(C)Oc1ccc(C(=O)Nc2ccc(S(=O)(=O)N3CCN(C)CC3)cc2)cc1`, the compound was classed as inactive.
The entry for `COCC(=O)NNC(=O)c1ccc(OC)cc1` is “inactive”; for `O=C(NC(Cc1c[nH]c2ccccc12)C(=O)O)/C(=C/c1ccc(F)cc1)NC(=O)c1ccccc1` (configuration not stated) it is “inactive”; for `Cc1nc(N)c(CC(Br)CBr)c(Cl)n1` (configuration not stated) it is “inactive”.
For the compound `CCOC(=O)C1(Cc2cccc(Cl)c2)CCCN(C(=O)c2cccc(C)n2)C1` (configuration not stated), the outcome was inactive.
Under `Cc1ccc(-c2[nH]c3ccccc3c2SCCN)cc1` stands “inactive”; under `CCC(=O)N1CCC(C(N)=O)(N2CCCCC2)CC1`, “inactive”; under `COc1ccc(/C=C2\N=C(c3ccc(C)cc3)OC2=O)cc1`, “inactive”.
`O=C(NCC1CCCO1)c1cn(-c2ccccc2)nc1-c1ccc(F)cc1` (configuration not stated): the outcome was inactive.
The entry for `CC(=O)N1CCN(c2ccc(NC(=O)C(c3ccccc3)c3ccccc3)cc2)CC1` is “inactive”; for `Cn1c(CNC(=O)OC(C)(C)C)n[nH]c1=S` it is “inactive”; for `COc1cc(Br)c(C(=O)c2nccc3cc(OC)c(OC)cc23)cc1OC` it is “inactive”.
Turning to `Cn1c(=O)c2c(ncn2CC(=O)Nc2nc(-c3ccccc3Cl)cs2)n(C)c1=O`, the call was inactive.
As to `O=C(CCc1nc(-c2ccc(Cl)cc2)no1)NC1CCCCC1`, the outcome was inactive.
For the compound `Cc1ccc2cc(C#N)c(N3CCCN(S(=O)(=O)c4ccccc4)CC3)nc2c1`, the compound was called inactive.
The entry for `Cc1ccc(SCC(=O)NCc2ccc(F)cc2)cc1` is “inactive”; for `C[C@H](NC(=O)c1ccccc1Cl)C(=O)NCc1cccs1` it is “inactive”; for `Cc1ccc(-c2nc3ccccc3c(=O)o2)cc1` it is “inactive”.
The entry for `Cc1ccc(S(=O)(=O)N2CCN(C(=O)c3cc(=O)c4ccccc4o3)CC2)cc1` is “inactive”; for `COc1cccc(N2CCN(C(=O)c3ccc(-c4ccccc4)cc3)CC2)c1` it is “inactive”.
Regarding `CC1CCN(c2nc3c(c(=O)n(C)c(=O)n3C)n2CCSc2nc3ccccc3s2)CC1`, the outcome was inactive.
Under `Cc1ccccc1CN(C)C(C)C(=O)Nc1ccccc1F` (configuration not stated) stands “inactive”.
In the case of `CCC(C)(C)NC(=O)CSc1nc(Cc2ccccc2)nc2ccccc12`, the compound was classed as inactive.
Under `COc1ccc(CC(=O)N2CCC(CCC(=O)Nc3ccccc3)CC2)cc1` stands “inactive”; under `CC1Cc2ccccc2N1C(=O)CNc1ccccc1N1CCCCC1` (configuration not stated), “inactive”; under `CN(C(=O)CC1C(=O)NCCN1CC(c1ccccc1)c1ccccc1)C(C1CC1)C1CC1` (configuration not stated), “inactive”.
Consider `Oc1ccc(/C=N\Nc2nncc(-c3ccccc3)n2)cc1`, for which the compound was classed as inactive.
Under `COc1ccc(Oc2nc3c(c(=O)n(C)c(=O)n3C)n2C)cc1` stands “inactive”.
